From PubChem BioAssay (Tox21)
Inconclusive results are not listed. Unmarked numbers belong to inactive results. Calls of active or inactive are those of the source. Calls follow the shape of the dose curve; as a rule, active = well fitted cell-killing curve with a large enough effect in the repeat runs; inconclusive = weak or mixed curves, or effect the other way; inactive = no such curve, though single readings can be large or run the other way.

Assay: qHTS assay for identifying genotoxic compounds that show differential cytotoxicity against isogenic chicken DT40 cell lines with known DNA damage response pathways - Rev3 mutant cell line (AID 743014); also: nearly all actives have a fitted effect of over 55% in size
Conditions: chicken DT40 Rev3-/- viability, CellTiter-Glo, 40 h; series mostly up to 68.4 µM; activity, negative = cytotoxicity: at the top concentration
From the text: National Center for Advancing Translational Sciences [NCATS]
NIH Chemical Genomics Center [NCGC]
U.S. Environmental Protection Agency [EPA]
National Institutes of Environmental Health Sciences [NIEHS]
National Toxicology Program [NTP]
U.S. Food and Drug Administration [FDA]
DNA repair pathways play a critical role in cellular homeostasis by repairing DNA damage induced by endogenous processes and xenobiotics. Isogenic chicken DT40 cell lines deficient in different DNA repair pathways can be used to identify genotoxic compounds and aid in characterizing the nature of the DNA damage induced. Two DNA repair-deficient cell lines with disrupted genes, Rad54/Ku70 or Rev3, were used to screen the Tox21 10K compound library. Possible genotoxicity was based on the presence of a significant increase in cytotoxicity in one or more of the DNA repair-deficient cell lines compared to that observed in the parental DNA repair-proficient cell line. CellTiter Glo viability assay (Promega, Madison, WI) was used to measure cell viability in these cells after compound treatment. This assay includes the data from the Rev3 mutant cell line.
Tox21 Assay Protocol Summary:
300 DT40 mutant cells in 5 uL/well were dispensed into white, solid-bottom 1536-well plates using a Multidrop Combi (ThermoFisher Scientific, Waltham, MA) dispenser. After the assay plates were incubated at 37 C/5% CO2 for approximately 0.5 hour, 23 nL of compounds dissolved in DMSO, positive controls or DMSO only was transferred into the assay plate by a pintool work station (Kalypsys, San Diego, CA). The assay plates were incubated at 37 C/5% CO2 for 40 hours. After 5 uL per well of CellTiter-Glo reagent was added into each well of the assay plates, the plates were incubated for 30 min at room temperature and the luminescence intensity of the plates was measured using a ViewLux (PerkinElmer, Shelton, CT) plate reader.
% is scaled to controls: 0 for no effect and ±100 for the full control effect; potency is read from the fitted curve at half-maximal effect.

Compound	Potency	activity, negative = cytotoxicity
NCCOCCOCCN	24.3 µM (active)	
Oc1ccc(CCNCCCCCCNCCc2ccccc2)cc1O	29.8 µM (active)	
O=C(O)c1ccccc1-n1cc(C(=O)O)c(=O)c2cc(Nc3c(F)cc(F)cc3Cl)c(Cl)cc21		0.746%
C=CCCC		-0.0464% [at 95 µM]
O=C(O)CCc1nc2ccccc2[nH]1		13.3%
Cc1ccc(NC(=O)c2ccc(CN3CCN(C)CC3)cc2)cc1Nc1nccc(-c2cccnc2)n1	11.9 µM (active)	
C=CC(=O)NC(C)(C)C		-31.6%
C[C@H](CN1CCCC1)C(=O)c1ccc(C(F)(F)F)cc1	10.6 µM (active)	
COc1ccc(CN(CCN(C)C)c2ncccn2)cc1		-0.0832%
CC(C(=O)O)c1ccc(/C=C2\CCCCC2=O)cc1 (stereo not given)		7.13%
OCCc1ccncc1		-3.82%
CCOC(C)OCC	inactive	
CCOc1ccccc1O		9.5%
COc1ccc(C(=O)c2ccc(C)cc2)c(O)c1		-3.25%
O=C(O)c1ccc2cc(O)ccc2c1		-9.51%
CC(=O)S[C@H](C(=O)N[C@H]1Cc2ccccc2[C@H]2CCC[C@@H](C(=O)O)N2C1=O)C(C)C		-17.4%
C=CC(C)(O)CC/C=C(/C)CCC=C(C)C (stereo not given)	54.5 µM (active)	
OCCCO		3.4% [at 95 µM]
CCCCCCCCCCCCSC#N		-13.3%
COc1ccc(/C=C/c2cc(OC)cc(=O)o2)cc1		-23.3%

Compound	Potency	activity, negative = cytotoxicity
O=[N+]([O-])c1cccc(I)c1		2.11%
COC(=O)Cc1cccc2ccccc12	54.5 µM (active)	
Clc1nc2ccccc2nc1Cl		10.4% [at 95 µM]
[O-][n+]1ccc(Cl)cc1		1.83% [at 95 µM]
Cc1c(Nc2ncccc2C(=O)O)cccc1C(F)(F)F		-20% [at 31.4 µM]
O=C(OC1C[C@H]2CC[C@@H](C1)[N+]21CCCC1)C(O)(c1ccccc1)c1ccccc1 (stereo not given in full)		-3.86%
Oc1ccc(Oc2ccccc2)cc1	23.1 µM (active)	
O=C1CCCN1CCO	54.5 µM (active)	
O=C(O)CNc1ccccc1		0.548%
Cc1ccc2c(Cl)cc(Cl)c(O)c2n1	2.37 µM (active)	
Nc1ccccc1Nc1ccccc1	8.66 µM (active)	
CC[C@H](NC(C)C)[C@H](O)c1ccc(O)c2[nH]c(=O)ccc12		13.5%
C[C@H]1C[C@H]2[C@@H]3CCC4=CC(=O)C=C[C@]4(C)[C@@]3(F)[C@@H](O)C[C@]2(C)[C@@]1(O)C(=O)COP(=O)(O)O		-3.59%
O=C(Cl)c1cc(Cl)cc(Cl)c1		9.64% [at 95 µM]
CCCCCCCCCCCCCCCCN		-3.99%
FC(F)(Cl)C(F)(Cl)Cl		2.29%
O=P(c1ccccc1)(c1ccccc1)c1ccccc1	61.1 µM (active)	
Cc1ccc(S(=O)(=O)NC(=O)NC2CCCC2)cc1		-0.787%
O=[N+]([O-])c1ccc(Cl)cc1Cl		-4.84%
CCCCCCCCCCCCSCCOCCO		-6.23%
